# Compound activity (PubChem BioAssay)
# AMA1 RON2 block: AMA1-RON2 (P. falciparum) interaction inhibition; AlphaScreen AMA1-biotinylated RON2 peptide binding; Potency, µM (doses to about 58.2 µM), for the others: top-dose activity change, negative = inhibition, most hits filed as inhibitors; actives 0.2% (n = 360,000);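 further: 0% = vehicle wells and -100% = peptide control; nearly all actives have a fitted effect of over 45% in size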
#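 AMA1 (3D7) with his tag at 25 nM final met compounds first, then biotinylated RON2 peptide at 25 nM; detection used donor plus acceptor beads, 10 µg/mL apiece, read by AlphaScreen after 30 min at room temperature.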
# SARS PLP yeast: blocks SARS-CoV papain-like protease in a yeast assay; actives 0.19% (n = 330,000); Potency, µM (doses to about 32.9 µM), without a hit: at the highest dose activity, positive = growth rescue, usual class: activators; S. cerevisiae expressing SARS-CoV PLpro, growth rescue; calls by dose curve; further: 0% is about no effect; nearly all actives have a fitted effect of over 55% in size
# Pf growth 96h: inhibits malaria parasite growth, 96 h; Potency, µM (highest dose often 28.7 µM), inactives show at the top dose activity change, negative = inhibition, hits mostly inhibitors; P. falciparum luciferase reporter growth, 96 h; actives 6.9% (n = 320,000); AID 504834; further: on the % scale 0 is the no-effect control and ±100 the full control effect
#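 P. falciparum expressing integrated firefly luciferase, in erythrocytes at 2% hematocrit, 0.05% parasitemia, incubated with compounds 96 h at 37 C, 5% CO2. Growth inhibition read as loss of luminescence; two-generation exposure targets delayed-death apicoplast inhibitors.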
# Pf growth 48h: inhibits P. falciparum growth in the first generation, 48 h | AID 504832 | Potency, µM (doses to about 28.7 µM), inactives show at the highest dose activity change, negative = inhibition, actives largely listed as inhibitors | actives 5.9% (n = 310,000) | P. falciparum luciferase growth in erythrocytes, 48 h; further: on the % scale 0 is the no-effect control and ±100 the full control effect
#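 Read-out is firefly luciferase luminescence from an integrated reporter in P. falciparum, so falling signal marks reduced parasite growth. Infected erythrocytes were at 2% hematocrit and 0.1% parasitemia (final) in Albumax-supplemented RPMI 1640.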
# Active calls of the source: *; ? = inconclusive; nt = no result given; ! = not confirmed by another sample; [ ] = dose if it differs, or a comment. This is a sample that favours compounds with a hit; in the whole collection about 9.4% have one here. Unless noted, the call rests on the fitted dose curve; in most records, active means well fitted curve in the direction sought with a large enough effect; inconclusive means small, poorly fitted or top-dose-only effect, or another doubt; inactive means no such curve, though single readings can be large; an effect the other way counts as inactive or inconclusive. Potency means the concentration at half of the fitted maximal effect.
SMILES,AMA1 RON2 block,SARS PLP yeast,Pf growth 96h,Pf growth 48h
O=C(Cn1cnc2sc3c(c2c1=O)CCCC3)NCCC(=O)N1CCC2(CC1)OCCO2,17%,5%,2%,6%
CCOC(=O)C1(Cc2cccc(OC)c2)CCCN(C(=O)c2cc(C)on2)C1 (stereo not given),-2%,-12%,6.6µM*,-15%
CC(=O)c1c(C)[nH]c(C(=O)OCC(=O)Nc2ccc(Cl)c(S(=O)(=O)N(C)C)c2)c1C,-5%,1%,6.6µM*,1.2µM*
CCC(=O)Nc1cc(-c2nn(C)c(=O)c3ccccc23)ccc1N1CCOCC1,11%,7%,?,nt
COc1ccc2c(c1OC)C(=O)O[C@H]2[C@@H]1c2cc3c(cc2CCN1C)OCO3,4%,nt,15µM*!,-21%
CC(C)Cc1ccc(C(=O)NCc2ccc3c(c2)OCO3)o1,0%,-22%,?,?
COc1ccc(-c2ncncc2-c2ccc(Cl)cc2)c(O)c1,-1%,-3%,7.4µM*,8.3µM*
O=S1(=O)N[C@@H](Cc2ccccc2)COc2cc(N3CCC[C@H]3CO)ccc21,3%,nt,nt,nt
COC(=O)c1c(NC(=O)c2ccco2)sc2c1CC(C)(C)NC2(C)C,15%,1%,17µM*,-1%
CC1(C)N=C(N)N=C(N)N1c1ccc(Oc2ccc(Cl)cc2)c(Cl)c1,-1%,-2%,0%,0.21µM*
C[C@]12CCC(=O)CC1CCC1C2CC[C@]2(C)C(OC(=O)CCC(=O)O)CCC12 (stereo not given in full),13%,-3%,22%,19%
O=C(COc1ccc(-c2nnco2)cc1)Nc1ccc(F)c(Cl)c1,-3%,-37%,nt,nt
c1ccn2cc(CSC3=NCCS3)nc2c1,-12%,15%,23%,nt
COc1ccc(Nc2nc(NCc3ccco3)nc(N/N=C/c3ccccc3)n2)cc1,-26%,-20%,128%,1.9µM*
O=C(c1[nH]nc2c1CCc1ccccc1-2)N1CCN(Cc2ccc3c(c2)OCO3)CC1,-10%,2%,?,8.3µM*
COC(=O)/C(C#N)=C/c1c(N2CCN(Cc3ccc4c(c3)OCO4)CC2)nc2c(C)cccn2c1=O,-3%,-1%,?,?
Cc1ccc(Cn2cccc2/C=C2/C(=N)N3C=CSC3=NC2=O)cc1,58%,?,6.6µM*,2%
CCn1c(SCc2ccc([N+](=O)[O-])cc2)nnc1C(C)NC(=O)c1ccc(C)cc1 (stereo not given),3%,4%,10µM*,-9%
Cc1cccc(C)c1OCC(O)Cn1nnc2ccccc21 (stereo not given),3%,-3%,-14%,17%
CCOc1ccc(CN2CCCC(N3CCN(c4ccc(OC)cc4)CC3)C2)cc1 (stereo not given),-1%,-6%,?,?
O=C(COc1cccc2cccnc12)Nc1cccc(S(=O)(=O)N2CCCC2)c1,71%,-2%,?,10µM*
COc1ccc(-[n+]2c(-c3ccccc3)cc(-c3ccccc3)cc2-c2ccccc2)cc1,5%,9%,0.29µM*,0.83µM*
C=CCNC(=O)COC(=O)c1ccc(C)c(NC(=O)c2ccco2)c1,23%,0%,27%,29%
COc1ccc(-n2cc(CNCCc3ncc(C)[nH]3)c(-c3ccccc3Cl)n2)cc1,35%,2%,?,-12%
COC(=O)C1=C(C)Nc2nnnn2C1c1ccc(Cl)cc1Cl (stereo not given),-5%,0%,?,4.7µM*
SMILES,AMA1 RON2 block,SARS PLP yeast,Pf growth 96h,Pf growth 48h
COc1cc(C(=O)N(Cc2ccccc2)c2cccc(C)c2)ccc1OC(F)F,12%,-1%,13µM*,?
O=C(COc1ccc(C(=S)N2CCCC2)cc1)Nc1ccccc1C(F)(F)F,-1%,12%,?,17%
CCOC(=O)CNC(=O)Cc1ccc(OC)cc1,-1%,-1%,7%,3%
CCC(Sc1nc2ccsc2c(=O)n1-c1ccc(Cl)c(C)c1)C(=O)NCc1ccco1 (stereo not given),-11%,-27%,12µM*,13µM*
CC(/C=C1\SC(=Nc2cccnc2)NC1=O)=C\c1ccccc1,-6%,0%,-24%,-1%
COc1ccccc1CNC(=O)c1ccc(-c2ccccc2Cl)o1,0%,-30%,10µM*,-25%
COc1ccccc1CNc1ccc(N2CCCCC2)cc1,?,-15%,?,?
NS(=O)(=O)c1ccc(NS(=O)(=O)c2ccc(C3CNC(=O)C3)cc2)cc1 (stereo not given),-14%,17%,-8%,18%
CC(=O)C1(C)CCC2C3C=C(C)C4=CC(=O)CCC4(C)C3CCC21C (stereo not given),-7%,nt,nt,nt
CC(=O)Oc1ccc(-c2cccc(C(=O)NCC(=O)O)c2)cc1,1%,2%,?,-1%
COC(=O)C1=C(c2ccc(-c3ccccc3)c(F)c2)C[C@@H]2CC[C@H]1N2C(=O)NCCc1ccccc1,-8%,-6%,?,6.6µM*
CCN(CC)c1ccc(N=Cc2ccc([N+](=O)[O-])o2)cc1,?,-59%,2.9µM*,1.7µM*
Cc1c(CCC(=O)O)c(=O)oc2cc3occ(C(C)(C)C)c3cc12,9%,1%,1µM*,-8%
O=C(c1cccc(Cl)c1)N1CCCC(c2ccc(Cl)cc2)=N1,16%,-34%,3.7µM*,?
CSc1ccc(-c2nc(CN3CCCCC3c3cccnc3)c(C)o2)cc1 (stereo not given),-24%,1%,-26%,8.3µM*
C=C1C[C@H]2[C@@H]3C=C(C)C4=CC(=O)CC[C@]4(C)[C@H]3CC[C@]2(C)[C@@]1(OC(C)=O)C(C)=O,-12%,nt,?,9.3µM*
CC1=C(C(=O)Nc2cc(-c3cccc(F)c3)[nH]n2)C2(CCCCC2)OC1=O,37%,-2%,33%,?
COC(=O)c1sccc1-n1cccc1C(=O)N1CCOCC1,-2%,-3%,?,-7%
COc1ccc(C(=O)CSc2nnc(-c3ccco3)c(-c3ccco3)n2)cc1,-17%,-1%,1.5µM*,-3%
Cc1[nH]c2ccccc2c1C1(O)C(=O)N(Cc2ccc3c(c2)OCO3)c2ccccc21 (stereo not given),?,-38%,13µM*,-21%
CC(C)CC(=O)Nc1ccnc(-c2ccncc2)n1,-5%,-1%,-6%,-8%
CC(=O)Nc1ccc(NC(=O)Nc2ccccc2C)cc1,-7%,0%,26%,58%
CN1CCc2c(sc(N)c2C(=O)c2ccc(Cl)cc2)C1,1%,1%,4.7µM*,?
Cc1cccc(NC(=O)CSc2nc3nc4c(cc3c(=O)n2-c2ccccc2)CCCC4)c1,-9%,-9%,2.9µM*,5.2µM*
COC(=O)c1[nH]c2ccccc2c1NC(=O)CN1CCN(Cc2ccc3c(c2)OCO3)CC1,-11%,7%,nt,?
